# Measurements published in PubChem BioAssay.
# Test: COS7 lysate on small-molecule microarray, probe aHis, 635 nm (AID 1123);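 note: z-score combines 667nm fluorescence intensity with signal-to-noise per printed compound spot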
# Settings: COS7 cell lysate, fluorescence, higher = more signal
row,Compound,composite z-score
1,CCCCCCc1nc(-c2ccc(OC)nc2)cc2c1[Si](C(C)C)(C(C)C)O[C@H]2c1ccccc1,0.0277
2,O=C(CS)NCCCCCCNC(=O)[C@@H]1C[C@@H]2C(=O)N[C@@H](Cc3ccccc3)C(=O)N2[C@@H]1c1cccc(OCCO)c1,2.28
3,COC(=O)[C@@]1(Cc2ccc(OC)cc2)[C@H]2c3cc(C(=O)N(C)C)n(Cc4ccc(S(C)(=O)=O)cc4)c3C[C@H]2CN1C(=O)c1ccccc1,2.72
4,O=C1C[C@@](C(=O)NC2CC2)(c2ccc([N+](=O)[O-])cc2)[C@@H](c2ccc(CO)cc2I)N1C1CCCCC1,1.77
5,CN1C=C(C(=O)OCCS(C)(=O)=O)C(C(=O)OCCS(C)(=O)=O)=CC(c2ccc(CO)cc2)=CC1C1CC1 (stereo not drawn),0.951
6,O=C1NC(=O)C2C1C=CC(C(O)c1cc(C(F)(F)F)cc(C(F)(F)F)c1)N2Nc1ccccn1 (stereo not drawn),2.15
7,CN(C)CCCCCCNC(=O)[C@@H]1C[C@@H]2C(=O)N[C@@H](Cc3ccccc3)C(=O)N2[C@@H]1c1ccc(O)cc1,1.58
8,Cc1nc2cc(Br)ccc2c(=O)o1,0.495
9,O=C(NC1CC1)[C@@H]1c2ccccc2C(=O)N(Cc2ccccc2Cl)[C@H]1c1ccc(CO)cc1,2.33
10,O[C@@H](Cc1ccccc1)[C@H]1C2C=CCCC=C2CN1Cc1cccc(Cl)c1 (stereo partly drawn),0.822
11,COCCOC(=O)N1C(=O)[C@@]2(c3cc(C#CCNC(N)=O)ccc31)[C@H](C(=O)N1CCN(c3ncccn3)CC1)[C@H]1C(=O)O[C@H](c3ccccc3)[C@H](c3ccccc3)N1[C@@H]2c1ccc(OCCO)cc1,1.48
12,COCCOC(=O)N1C(=O)[C@@]2(c3cc(C#CCNC(N)=O)ccc31)[C@H](C(=O)Nc1nc3ccccc3s1)[C@H]1C(=O)O[C@H](c3ccccc3)[C@H](c3ccccc3)N1[C@@H]2c1ccc(OCCO)cc1,0.481
13,CC(C)C(O)C1C=CC2C(=O)N(c3ccccc3)C(=O)C2N1Nc1ccc([N+](=O)[O-])cc1 (stereo not drawn),1.84
14,CCOC(=O)C[C@H]1[C@H](OC(=O)c2ccccc2-c2ccccc2)[C@@H](NC(=O)CC(C)C)c2cc(OCCCO)ccc2N1C(=O)Cc1ccc(OC)cc1,0.761
15,C=C(CCCC)/C(=C/C[C@H](OC(C)=O)c1ccccc1OCCO)c1cc(C(=O)OC)ccc1OC,0.0095
16,C=CCC(OC(C)=O)[C@@H]1[C@@H](N(Cc2ccc(-c3ccccc3)cc2)C(=O)Cc2ccc(OC)cc2)c2cc(OCCCO)ccc2N1C(=O)Cc1ccc2ccccc2c1 (stereo partly drawn),0.49
17,COc1ccc(CCNC(=O)[C@@]2(Sc3ccc(C)cc3)CC(=O)N(C3Cc4ccccc4C3)[C@@H]2c2ccc(CO)cc2I)cc1,1.17
18,COC(=O)[C@@]1(Cc2ccccc2)N=C(c2ccc(OCCCO)cc2)O[C@H]1c1ccccc1,2.76
19,COCCOC(=O)N1C(=O)[C@@]2(c3cc(C#CCC(C(=O)OC)C(=O)OC)ccc31)[C@H](c1ccccc1OCCO)N1[C@H](c3ccccc3)[C@H](c3ccccc3)OC(=O)[C@H]1[C@@H]2C(=O)N1CCN(c2ncccn2)CC1,1.66
20,C=C(CCCC)/C(=C/C[C@@H](OC(=O)c1ccncc1)c1ccc(OCCO)cc1)c1cc(C(=O)OC)ccc1OC,0.517
21,CCCCN1CC=CC23O[C@@H]4C=CCCOC(=O)C4[C@H]2C(=O)N(CCCCCCO)[C@@H]3C1=O (stereo partly drawn),0.376
22,CN(C)CCCC[C@@H]1NC(=O)[C@H]2C[C@@H](C(=O)NCCCCCCN)[C@@H](c3ccc(O)cc3)N2C1=O,1.48
23,COc1ccc(-c2cc3c(c(-c4ccc(Oc5ccccc5)cc4)n2)[Si](C(C)C)(C(C)C)OC3)cn1,0.0687
